# Reference: the supplement of paper PMC8728848
# Shown is part of a subset that was picked to be rich in the strongest signals.
# Key:
# Assay in all cases: glycan array binding signal (z-score within array); higher = stronger binding
# Settings in all cases: glycan notation: IUPAC condensed, linker removed
# 3dGal(b1-4)Glc = target: 3dGal(b1-4)Glc
# Outline: (§1)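 From the Consortium for Functional Glycomics database, 3228 arrays were curated, keeping only those whose protein sequence was available. Binding is given as a within-array Z-score averaged across arrays sharing a protein sequence and across linkers. Negative Z-scores can be read as non-binding.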
# [1] = target: Ara(a1-5)Ara(a1-5)Ara(a1-5)Ara(a1-5)Ara(a1-5)Ara(a1-5)Ara
# Outline: as §1
# [2] = target: Fuc(a1-2)Gal(b1-3)[Fuc(a1-4)]GlcNAc(b1-3)[Fuc(a1-3)[Gal(b1-4)]GlcNAc(b1-6)]Gal(b1-4)Glc
# Outline: as §1
# [3] = target: Fuc(a1-3)[3dGal(b1-4)]Glc
# Outline: as §1
# [4] = target: Fuc(a1-3)[Gal(b1-4)]GlcNAc(b1-3)Gal(b1-4)[Fuc(a1-3)]Glc
# Outline: as §1
# Gal(a1-4)Gal(b1-4)GlcNAc = target: Gal(a1-4)Gal(b1-4)GlcNAc
# Outline: as §1
# [5] = target: Gal(b1-3)GalNAc(b1-4)Gal(b1-4)Glc
# Outline: as §1
# Gal(b1-4)GlcNAc(b1-3)Fuc = target: Gal(b1-4)GlcNAc(b1-3)Fuc
# Outline: as §1
# [6] = target: Gal(b1-4)GlcNAc(b1-3)Gal(b1-4)Glc
# Outline: as §1
# Gal(b1-6)GalNAc = target: Gal(b1-6)GalNAc
# Outline: as §1
# GalNAc(b1-4)Gal(b1-4)Glc = target: GalNAc(b1-4)Gal(b1-4)Glc
# Outline: as §1
# [7] = target: Glc(a1-4)Glc(a1-4)Glc(a1-4)Glc(a1-4)Glc(a1-4)Glc(a1-4)Glc(a1-4)Glc
# Outline: as §1
# Glc(a1-6)Glc = target: Glc(a1-6)Glc
# Outline: as §1
# [8] = target: Glc(a1-6)Glc(a1-4)Glc(a1-4)Glc
# Outline: as §1
# [9] = target: Glc(a1-6)Glc(a1-6)Glc(a1-6)Glc
# Outline: as §1
# [10] = target: Glc(a1-6)Glc(a1-6)Glc(a1-6)Glc(a1-6)Glc
# Outline: as §1
# [11] = target: Glc(b1-6)Glc(b1-6)Glc(b1-6)Glc(b1-6)Glc(b1-6)Glc(b1-6)Glc(b1-6)Glc
# Outline: as §1
# GlcA(b1-3)Gal = target: GlcA(b1-3)Gal
# Outline: as §1
# [12] = target: GlcA(b1-3)GlcNAc(b1-4)GlcA(b1-3)GlcNAc(b1-4)GlcA(b1-3)GlcNAc(b1-4)GlcA(b1-3)GlcNAc(b1-4)GlcA(b1-3)GlcNAc(b1-4)GlcA(b1-3)GlcNAc(b1-4)GlcA(b1-3)GlcNAc
# Outline: as §1
# [13] = target: GlcNAc(b1-2)Man(a1-3)[GlcNAc(b1-2)Man(a1-6)]Man
# Outline: as §1
# [14] = target: GlcNAc(b1-2)[GlcNAc(b1-4)]Man(a1-3)[GlcNAc(b1-2)[GlcNAc(b1-6)]Man(a1-6)]Man(b1-4)GlcNAc(b1-4)GlcNAc
# Outline: as §1
# GlcNAc(b1-3)Fuc = target: GlcNAc(b1-3)Fuc
# Outline: as §1
# [15] = target: GlcNAc(b1-3)[GlcNAc(b1-6)]Gal
# Outline: as §1
# [16] = target: HexA6S(a1-4)GlcNS6S(a1-4)IdoA2S(a1-4)GlcNS6S(a1-4)IdoA2S(a1-4)GlcNS6S(a1-4)IdoA2S(a1-4)GlcNS6S(a1-4)IdoA2S(a1-4)GlcNS6S(a1-4)IdoA2S(a1-4)GlcNS6S(a1-4)IdoA2S(a1-4)GlcNS6S
# Outline: as §1
# [17] = target: Kdn(a2-3)Gal(b1-3)GalNAc(b1-4)[Kdn(a2-3)]Gal(b1-4)Glc
# Outline: as §1
# Kdn(a2-6)Gal = target: Kdn(a2-6)Gal
# Outline: as §1
# [18] = target: Man(a1-3)Man(a1-6)[Man(a1-3)]Man(b1-4)GlcNAc(b1-4)GlcNAc
# Outline: as §1
# Neu(a2-6)Gal(b1-4)Glc = target: Neu(a2-6)Gal(b1-4)Glc
# Outline: as §1
# [19] = target: Neu5Ac(a2-3)4dGal(b1-4)[Fuc(a1-3)]GlcNAc(b1-3)Gal
# Outline: as §1
# [20] = target: Neu5Ac(a2-3)6dGal(b1-4)[Fuc(a1-3)]GlcNAc(b1-3)Gal
# Outline: as §1
# [21] = target: Neu5Ac(a2-3)Gal(b1-3)GalNAc6S(b1-4)Gal(b1-4)Glc
# Outline: as §1
# [22] = target: Neu5Ac(a2-3)Gal(b1-3)GlcNAc(b1-3)[Fuc(a1-3)[Gal(b1-4)]GlcNAc(b1-6)]Gal(b1-4)Glc
# Outline: as §1
# [23] = target: Neu5Ac(a2-3)Gal(b1-3)[Neu5Ac(a2-6)]GalNAc(b1-4)Gal(b1-4)Glc
# Outline: as §1
# [24] = target: Neu5Ac(a2-3)Gal(b1-4)[Fuc(a1-3)]Glc
# Outline: as §1
# [25] = target: Neu5Ac(a2-3)[GalNAc(b1-6)]Gal(b1-4)Glc
# Outline: as §1
# [26] = target: Neu5Ac(a2-6)Gal(b1-4)GlcNAc(b1-3)[Neu5Ac(a2-6)Gal(b1-4)GlcNAc(b1-6)]Gal(b1-4)Glc
# Outline: as §1
# Neu5Ac(a2-6)Glc6S = target: Neu5Ac(a2-6)Glc6S
# Outline: as §1
# Neu5Ac(a2-6)GlcNAc6S = target: Neu5Ac(a2-6)GlcNAc6S
# Outline: as §1
# [27] = target: Xyl(b1-2)[Man(a1-3)][Man(a1-6)]Man(b1-4)GlcNAc(b1-4)[Fuc(a1-3)]GlcNAc
# Outline: as §1
binder,measurement,setting,value
"HysACBM (Streptococcus pneumoniae), Q54873 (protein) KNLVENGDFGQTEDGSSPWTGSKAQGWSAWVDQKNSADASTRVIEAKDGAITISSHEKLRAALHRMVPIEAKKKYKLRFKIKTDNKIGIAKVRIIEESGKDKRLWNSATTSGTKDWQTIEADYSPTLDVDKIKLELFYETGTGTVSFKDIELVEVADQLS",glycan array binding signal (z-score),3dGal(b1-4)Glc,-0.091
same,glycan array binding signal (z-score),[1],-0.091
same,glycan array binding signal (z-score),[2],0.584
same,glycan array binding signal (z-score),[3],-0.091
same,glycan array binding signal (z-score),[4],0.007
same,glycan array binding signal (z-score),Gal(a1-4)Gal(b1-4)GlcNAc,-0.091
same,glycan array binding signal (z-score),[5],0.174
same,glycan array binding signal (z-score),Gal(b1-4)GlcNAc(b1-3)Fuc,0.281
same,glycan array binding signal (z-score),[6],-0.091
same,glycan array binding signal (z-score),Gal(b1-6)GalNAc,-0.064
same,glycan array binding signal (z-score),GalNAc(b1-4)Gal(b1-4)Glc,0.321
same,glycan array binding signal (z-score),[7],0.776
same,glycan array binding signal (z-score),Glc(a1-6)Glc,-0.091
same,glycan array binding signal (z-score),[8],-0.059
same,glycan array binding signal (z-score),[9],-0.091
same,glycan array binding signal (z-score),[10],-0.091
same,glycan array binding signal (z-score),[11],-0.091
same,glycan array binding signal (z-score),GlcA(b1-3)Gal,0.267
same,glycan array binding signal (z-score),[12],21.5
same,glycan array binding signal (z-score),[13],-0.091
same,glycan array binding signal (z-score),[14],0.264
same,glycan array binding signal (z-score),GlcNAc(b1-3)Fuc,-0.05
same,glycan array binding signal (z-score),[15],-0.091
same,glycan array binding signal (z-score),[16],-0.091
same,glycan array binding signal (z-score),[17],-0.091
same,glycan array binding signal (z-score),Kdn(a2-6)Gal,-0.091
same,glycan array binding signal (z-score),[18],-0.091
same,glycan array binding signal (z-score),Neu(a2-6)Gal(b1-4)Glc,0.823
same,glycan array binding signal (z-score),[19],-0.091
same,glycan array binding signal (z-score),[20],-0.045
same,glycan array binding signal (z-score),[21],-0.091
same,glycan array binding signal (z-score),[22],-0.091
same,glycan array binding signal (z-score),[23],-0.054
same,glycan array binding signal (z-score),[24],-0.091
same,glycan array binding signal (z-score),[25],-0.091
same,glycan array binding signal (z-score),[26],-0.091
same,glycan array binding signal (z-score),Neu5Ac(a2-6)Glc6S,-0.091
same,glycan array binding signal (z-score),Neu5Ac(a2-6)GlcNAc6S,-0.091
same,glycan array binding signal (z-score),[27],-0.091
